Laboratory results reported in ChEMBL document CHEMBL4513216, “Probing the Open Global Health Chemical Diversity Library for Multistage-Active Starting Points for Next-Generation Antimalarials” (ACS Infect Dis, 2020).
Hit rate of the full screen: of about 69,000 compounds, about 8,600 (12%) showed an effect of 50% or more. For the sample, strong results were picked, then their nearest neighbours and some compounds at random.

These compounds were tested on Plasmodium berghei (assay: Screen against P. berghei liver stage (PbLuc), transformed with Luciferase, at 10uM). Conditions: tested at 10 uM.
Assay type: functional, HepG2

Structure (SMILES) | INHIBITION [%]
COCc1nn(CC2CC2)c2c1CN(Cc1cncn1C)CC2 | -88.6
O=C(Cc1ccccn1)N1CCN2C[C@H](Oc3cccc(F)c3)C[C@H]2C1 | 33
Cc1ccc(CN(Cc2ncc[nH]2)C2CC(C)(C)NC(C)(C)C2)o1 | 91.6
NC(=O)C1CCN(C(=O)CCn2ccc3ccc(Br)cc32)CC1 | 10.6
CN(Cc1cccc(OC(F)(F)F)c1)C(=O)Cc1ccon1 | 19.5
Cc1ccsc1CN(C)Cc1ncccc1C(=O)O | 68.3
COCC1CN(Cc2ccsc2)Cc2cnn(C)c21 (configuration not stated) | -0.371
Cn1cc(N2CC3(COCCN(Cc4ccsc4)C3)OCC2=O)cn1 (configuration not stated) | 18.2
COCC(=O)N1CCC2(COCc3cnc(NCc4ccco4)nc32)C1 (configuration not stated) | 24.3
O=C(NCC1CCCO1)c1ccc(S(=O)(=O)NCCc2cn[nH]c2)cc1 (configuration not stated) | -17.5
N#Cc1cccc(C(=O)N2C[C@@H]3CC[C@H]2CN(C(=O)C2CCC2)C3)c1 | 28.5
O=C(NCc1cnc2n1CCN(Cc1nccs1)CC2)C1CCC1 | 30.3
CC(C)(C)c1n[nH]cc1CNC1CCC(C(F)(F)F)CC1 (configuration not stated) | -32.6
Cc1cnn(CC2CN(CC(=O)Nc3c(C)nn(C)c3C)CCO2)c1 (configuration not stated) | 26.4
COc1cccc(-n2nnc(C(=O)N3CCCCCC3)c2C)c1 | 2.845
O=C(NC[C@H]1OC[C@@H]2CCN(c3ccccn3)C[C@@H]21)c1ccco1 | -0.804
Cn1cccc1C(=O)N1C[C@@H](OCc2cccnc2)[C@H]2OCCC[C@H]21 | 41.3
CC(C)c1ccc(C2CC(=O)Nc3c2cnn3C)cc1 (configuration not stated) | 14.7
c1cnc(N2CCN(C3CCC[C@@H]4CN(CC5CC5)C[C@H]34)CC2)nc1 (some centres not stated) | -34.7
CC1(C)Cc2ccccc2-c2nc(NCCO)[nH]c(=O)c21 | -4.74
COCCC(=O)N1CCN(CC2CC2)c2ncccc2C1 | 55.7
Cc1cnc(N2CCC3(CC2)CCN(c2cncnc2)C3=O)nc1 | 40.8
CCOC(=O)CCNC(=O)N1CCOC(Cc2cccc(OC)c2)C1 (configuration not stated) | 53.7
Cc1cnn(CC2CN(CCCc3nc4ccccc4o3)CCO2)c1 (configuration not stated) | -12.1

Structure (SMILES) | INHIBITION [%]
Cc1ccc(-c2cccc(N3CCC(NC4CCOCC4)CC3)c2)cc1 | 39.3
CCn1cc(CN2CCCN(C(=O)c3cc(C)no3)CC2)cn1 | 25.4
CC(C)(C)CC(=O)NS(=O)(=O)c1ccc(F)cc1C(F)(F)F | -15.5
C=C(C)CN(CC)C(=O)Nc1ccccc1CN(C)C(C)=O | 28.7
CCn1ncc2c1C(COC)CN(Cc1ccc(OC)cc1)C2 (configuration not stated) | 42.1
CS(=O)(=O)NC1CC2(CCN(CCF)CC2)Oc2ccccc21 (configuration not stated) | 12.5
CCCC(=O)N1CCCC(Cn2cc(-c3ccc(F)cc3)nn2)C1 (configuration not stated) | 1.24
Cc1ccc(C2NC(=O)c3cc(C(C)C)sc3N2)cc1 (configuration not stated) | -4.92
CS(=O)(=O)N1CC(c2n[nH]c3ncccc23)C1 | 70.1
COc1cccc(CN2C[C@@H]3COC[C@]3(CNC(=O)C3CC3)C2)c1 | 43
N[C@@H]1c2ccccc2C2(CCN(C(=O)c3cncc(Cl)c3)CC2)[C@H]1O | 8.5
Cc1cc(C)n(C(=O)c2cn(C)nc2S(=O)(=O)N2CCSCC2)n1 | 56.5
O=C(c1ccoc1)N1CC[C@H]2[C@H]1CCN2S(=O)(=O)C1CC1 | 44.8
O=C(NCCSc1ccccc1)[C@H]1CNC[C@H](C(=O)N2CCOCC2)C1 | 11.2
CCc1cnc(CN2CCC(N(C)Cc3noc(C4CC4)n3)C2)o1 (configuration not stated) | 23.4
Cc1cc(C(=O)N2CCCC(c3cc(C(F)(F)F)[nH]n3)C2)[nH]n1 (configuration not stated) | 29.7
Cc1cc(-c2cc(-c3cc(CC(=O)O)cs3)nc(N)c2C#N)oc1C | 33.9
CC(C)CN1C(=O)C2(CCN(CC3CCOCC3)C2)c2ccccc21 (configuration not stated) | 71.9
O=C(c1ccnnc1)N1C[C@H](OCC2CC2)[C@H]2COC[C@H]21 | -2.25
O=C(NC1CCCC1)c1cnn2c(-c3ccco3)ccnc12 | -16.4
c1csc(N2CCCN(c3ncnc4sccc34)CC2)n1 | 66.8
Cc1nnc(CN2CCCC2c2c(C)nn(C)c2Cl)o1 (configuration not stated) | 16.9
O=C(N[C@H]1CCCC[C@@H]1O)c1ccc(-c2nc3ccccc3[nH]2)cc1 | 14.5
CCN1CCN(c2ncc(-c3cc(C)no3)c(-c3ccco3)n2)CC1 | 11.5

Structure (SMILES) | INHIBITION [%]
O=C(c1csc(-c2nnc[nH]2)n1)N1CCCCC1Cn1cccn1 (configuration not stated) | 18.2
CCC(=O)N1CCN(C(=O)Nc2ccc(Cl)cc2)[C@H]2CS(=O)(=O)C[C@H]21 | 61
Cc1cc(CCC(N)=O)cc(C2CCCN2Cc2ccnn2C)n1 (configuration not stated) | -2.11
NC(=O)c1cccc(CCNCc2cnc(-c3cccs3)s2)c1 | 74
Cc1nnc(NC(=O)NCCN(C(=O)OC(C)(C)C)C2CC2)s1 | 4.34
Cc1ccccc1SC1CCN(C(=O)CCCS(N)(=O)=O)CC1 | 53.7
CCn1c(C2CCNCC2)nn(CCn2ccc(C)n2)c1=O | 21.1
COCc1nn(C)c2c1CCN(Cc1cnn(C)c1)C2 | -17.1
Clc1ccccc1CN1CCCC(c2nnc(-c3cnccn3)o2)C1 (configuration not stated) | 2.71
N#Cc1cccc(S(=O)(=O)N2CCCCC2CCN2CCCC2)c1 (configuration not stated) | 51.3
CNC(=O)NCc1nn(-c2ccccc2)c2c1CCC2 | 10.675
CSc1ccccc1C(=O)Nc1ccc(OC2CCN(C)CC2)cc1 | 11.8
Cc1ccc2c(c1)SCC(=O)N2CC(=O)N1CCCC1c1cc(C)no1 (configuration not stated) | -40.6
CSc1ccc(C(=O)N2C[C@@H]3CC[C@H]2CN(Cc2ccccc2)C3)cc1 | 39.1
CNS(=O)(=O)c1ccc(CN(C)Cc2nc3ccc(F)cc3[nH]2)cc1 | 29
O=C(NCc1cccnc1-n1cncn1)C1CC2(CCNCC2)CN1 (configuration not stated) | 20.2
CCS(=O)(=O)CCSc1cccc(C#N)c1 | 7.43
Cc1c(CN2CCc3nc4sccc4c(=O)n3CC2)cnn1C | -12.4
CCC(CC)NCC(c1ccccn1)N1CCOCC1 (configuration not stated) | 65.6
CCNc1nc(N(C)C)nc(-n2cnc(SC)n2)n1 | 46.1
Cc1csc(NC(=O)c2cnc(C3CCCN3)cn2)n1 (configuration not stated) | 80.9
CC(C)c1noc(CCC(=O)N2CCSCC2)n1 | 51.8
Cc1nnc([C@@]23CCO[C@@H]2CCN(S(C)(=O)=O)C3)o1 | 23.3
Cc1cc(C(=O)NC2CCN(c3nnc(C)c(C)c3C#N)CC2)no1 | 3.87
